According to publication PMC5540273 (PLoS ONE, 2017):

Assays:
[1] = test system: PIK3CD
[2] = test system: PIK3CG
[3] = test system: T1, PIK4CB
T1 construct: gene PI4KB

[4] = test system: PIM1
[5] = test system: PIM3
[6] = test system: PIP5K1C
[7] = test system: T2, PKAC-alpha
T2 construct: gene PRKACA

[8] = test system: T3, PKAC-beta
T3 construct: gene PRKACB

[9] = test system: PKMYT1
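Note: kd values determined as follow-up on hits from a single-replicate KINOMEscan panel screen.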

CSc1nn2c(=O)cc(N3CCOCC3)nc2n1Cc1cccc(Cl)c1Cl [GSK2347225]
Kd [1]: 0.24 µM

CC(C)(C)c1ccc(-n2cnc3c(N)ncnc32)cc1 [SKF-97263]
Kd [2]: 2.4 µM

O=C(Nc1ccccc1F)NC1CCN(c2ccnc(Nc3ccc(F)cc3)n2)C1 (stereo not drawn) [GSK1379722]
Kd [3]: > 10 µM

O=C(c1ccc(-c2cc(-c3c[nH]nc3-c3ccccn3)ccn2)cc1)N1CCCC1 [GW792479]
Kd [4]: > 10 µM

CNc1nccc(-c2c(-c3ccc(F)cc3)ncn2CCCN2CCOCC2)n1 [SB-222516]
Kd [5]: > 10 µM

Nc1nc(-c2ccccn2)c(-c2ccnc3ccccc23)s1 [GW548057]
Kd [6]: > 10 µM

COc1cc2c(Nc3cccc(NC(=O)c4ccccc4)c3)ncnc2cc1OCCCN1CCOCC1 [GSK223810]
Kd [7]: > 10 µM

C[C@@H]1CCN(C(=O)CO)C[C@@H]1N(C)c1ncnc2[nH]ccc12
Kd [8]: > 10 µM | Kd [9]: > 10 µM
